A selection: hits, their analogues and other compounds. The true share with any hit is near 2.9%.
PAFAH1B3 inh: PAFAH1B3 enzyme inhibitors, primary screen, biochemical, fluorescence polarization, human | Platelet-activating factor acetylhydrolase IB subunit alpha1 (Homo sapiens), Q15102 | recombinant PAFAH1B3, FP-rhodamine probe | inhibition, % at 3.39 µM | actives 0.28% (n = 340,000);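 active means inhibition above the screen-wide average of all tested compounds plus 3 SD, cut at about 25% in these data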;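 further: 0% = enzyme with DMSO only and 100% = wells lacking PAFAH1B3 protein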
PAFAH2 inh: PAFAH2 enzyme inhibitors, primary screen, biochemical, fluorescence polarization, human; recombinant PAFAH2, FP-rhodamine activity probe; actives 0.99% (n = 340,000); inhibition, % at 3.39 µM; Platelet-activating factor acetylhydrolase 2, cytoplasmic (Homo sapiens), Q99487;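 active means inhibition above the mean over all tested compounds plus 3 SD, cut at about 30% in these data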;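 further: inhibitors block probe labeling of enzyme so polarization drops; 0% = enzyme with DMSO and 100% = wells lacking PAFAH2 protein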
pPAFAH FP inh: pPAFAH enzyme inhibitors, primary screen, biochemical, fluorescence polarization, human | actives 1.5% (n = 330,000) | Platelet-activating factor acetylhydrolase (Homo sapiens), Q13093 | recombinant pPAFAH, FP-rhodamine probe fluorescence polarization | inhibition, % at 3.39 µM;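 active means inhibition above the mean inhibition across the screen plus 3 SD, cut at about 25% in these data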;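 further: inhibitors block binding of the rhodamine activity-based probe so polarization drops; 0% = enzyme with DMSO and 100% = wells lacking pPAFAH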
Target sequence (Q13093 whole entry, looked up): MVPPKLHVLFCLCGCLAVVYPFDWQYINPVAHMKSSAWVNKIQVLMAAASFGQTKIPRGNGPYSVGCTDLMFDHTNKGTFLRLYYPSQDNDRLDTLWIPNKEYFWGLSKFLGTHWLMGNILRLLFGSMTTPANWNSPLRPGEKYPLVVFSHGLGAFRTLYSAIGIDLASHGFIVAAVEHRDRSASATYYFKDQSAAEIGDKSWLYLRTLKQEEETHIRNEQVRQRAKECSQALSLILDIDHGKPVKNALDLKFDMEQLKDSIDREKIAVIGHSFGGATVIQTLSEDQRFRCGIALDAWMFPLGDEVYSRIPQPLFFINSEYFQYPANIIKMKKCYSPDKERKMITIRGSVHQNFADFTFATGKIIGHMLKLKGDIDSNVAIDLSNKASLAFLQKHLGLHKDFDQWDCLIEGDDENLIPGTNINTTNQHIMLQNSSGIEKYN
LYPLA1 counter: LYPLA1 inhibitors, primary screen, counter-screen for PME1 inhibitor project, biochemical, fluorescence polarization, FP-Rh probe ABPP; recombinant LYPLA1; inhibition, % at 5.9 µM; actives 0.16% (n = 320,000); AID 2174, 2009; Acyl-protein thioesterase 1 (Homo sapiens), O75608;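 active means inhibition above the mean of all tested compounds plus 3 SD, set per campaign, cut at about 14% in these data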;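 further: inhibitors block serine hydrolase probe labeling of LYPLA1 so polarization falls; 0% = enzyme with DMSO and 100% = wells lacking LYPLA1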
PAFAH1B2 FP inh: PAFAH1B2 enzyme inhibitors, primary screen, biochemical, fluorescence polarization, human; recombinant PAFAH1B2, FP-rhodamine activity probe; inhibition, % at 3.39 µM; actives 1.2% (n = 340,000); AID 492953, 2010;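 active means inhibition above the mean of all tested compounds plus 3 SD, cut at about 24% in these data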;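 further: 0% = enzyme with DMSO and 100% = wells lacking PAFAH1B2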
Target sequence (P68402 whole entry, looked up): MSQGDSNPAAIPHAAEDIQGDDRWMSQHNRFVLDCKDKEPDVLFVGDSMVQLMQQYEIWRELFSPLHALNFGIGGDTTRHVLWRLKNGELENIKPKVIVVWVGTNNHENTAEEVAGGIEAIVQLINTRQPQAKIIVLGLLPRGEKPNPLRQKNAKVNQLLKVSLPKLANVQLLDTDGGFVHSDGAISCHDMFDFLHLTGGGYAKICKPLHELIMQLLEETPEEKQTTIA
LYPLA2 inh: LYPLA2 inhibitors, primary screen, counter-screen for PME1 inhibitor project, biochemical, fluorescence polarization, FP-Rh probe ABPP; actives 0.38% (n = 320,000); inhibition, % at 5.9 µM; recombinant LYPLA2;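 active means inhibition above the screen-wide mean plus 3 SD, limit set per campaign, cut at about 26% in these data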;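 further: 0% = LYPLA2 with DMSO and 100% = wells lacking LYPLA2 enzyme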
LYPLA1 conf: LYPLA1 inhibitors, retest, confirmation, counter-screen for PME1 inhibitor project, biochemical, fluorescence polarization, FP-Rh probe ABPP; shares compounds with LYPLA1 counter; recombinant LYPLA1; inhibition, % at 5.9 µM; actives 69% (n = 480);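 active means mean inhibition across replicates above the hit cutoff set in the primary screen, cut at about 15% in these data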;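 further: loss of FP-Rh probe labeling of LYPLA1 seen as lower polarization; 0% = LYPLA1 with DMSO and 100% = wells lacking LYPLA1 enzyme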
LYPLA2 confirm: LYPLA2 inhibitors, retest, confirmation, counter-screen for PME1 inhibitor project, biochemical, fluorescence polarization, FP-Rh probe ABPP. shares compounds with LYPLA2 inh. recombinant LYPLA2. inhibition, % at 5.9 µM. actives 72% (n = 1,100);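 active means mean inhibition across replicates above the hit cutoff set in the primary screen, cut at about 26% in these data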;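 further: blocked labeling of the enzyme by serine hydrolase FP-Rh probe lowers polarization; 0% = enzyme with DMSO and 100% = wells lacking LYPLA2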
An asterisk follows results filed as active; x = no result given.

SMILES | PAFAH1B3 inh | PAFAH2 inh | pPAFAH FP inh | LYPLA1 counter | PAFAH1B2 FP inh | LYPLA2 inh | LYPLA1 conf | LYPLA2 confirm
CC(C)CCNC(=O)NC(=O)COC(=O)/C=C/c1cccc([N+](=O)[O-])c1 | 7 | 4 | 5 | 25* | 4 | 30* | 31* | 32*
CC(C)Sc1nnc([C@H](Cc2c[nH]c3ccccc23)NC(=O)OC(C)(C)C)o1 | 8 | 4 | 6 | 46* | 8 | 5 | 2 | x
CCCOC(=O)c1ccc(Oc2coc3c(CN(CC)CC)c(O)ccc3c2=O)cc1 | -4 | -10 | 4 | 30* | 0 | 34* | 32* | 28*
Cc1cc(N)ccc1-n1c(C)ccc1C | 24 | 9 | 33* | 56* | 6 | 85* | 4 | 4
Cn1nc(-c2ccccn2)nc2c(=O)n(C)c(=O)nc1-2 | 68* | 59* | 12 | 92* | 32* | 90* | 89* | 92*
CC(=O)c1ccc(OCc2cc(C(=O)N(C)CCOc3ccc(C)cc3)no2)cc1 | -8 | 0 | -1 | 20* | 0 | 26* | 23* | 9
Cc1ccc(OCCC(=O)OCC(=O)NC(=O)NCc2ccccc2)cc1 | -4 | 2 | 16 | -2 | 5 | -1 | x | x
O=C(CCCN1C(=O)c2ccccc2C1=O)N1CCOCC1 | 0 | 5 | -3 | 0 | 1 | -6 | x | x
O=C(O)C1C2C=CC3(O2)C1C(=O)N1c2ccccc2C2OCCC2C13 (stereo unspecified) | -1 | 3 | 2 | 3 | 0 | -2 | x | x
COc1ccc(CNC(=O)c2sccc2C)cc1 | 8 | 3 | 1 | 2 | 5 | 6 | x | x
CCOc1ccccc1Nc1ncccc1C(=O)N1CCCC1 | 3 | -4 | -2 | 2 | 1 | -2 | x | x
COc1ccccc1/C=C/C(=O)OCC(=O)NC1CCS(=O)(=O)C1 (stereo unspecified) | 11 | 14 | -1 | x | 3 | x | x | x
Cc1nc(Nc2ccc(C(=O)O)cc2)sc1-c1ccccc1 | 6 | 7 | 2 | 7 | 20 | 6 | x | x
COc1cc(/C=C/C(=O)Nc2ccc(C)cc2)cc(OC)c1OC | 4 | 10 | 5 | -4 | -5 | 0 | x | x
Cc1ccc(CN2CCN(/N=C\c3cccc([N+](=O)[O-])c3)CC2)cc1 | -1 | -1 | 0 | 17* | 3 | 28* | 19* | 35*
OC(CN1CCN(C(c2ccccc2)c2ccccc2)CC1)c1ccc(Br)cc1 (stereo unspecified) | 3 | -1 | 9 | -2 | 3 | 2 | x | x
N#CC1=C(SCC(=O)NC2CC2)NC(=O)C(C#N)C12CCCCC2 (stereo unspecified) | 0 | 2 | 6 | 1 | 6 | -3 | x | x
CC(C#N)(NC(=O)CN1CCN(S(=O)(=O)c2ccc(Br)cc2Cl)CC1)C1CC1 (stereo unspecified) | 0 | 3 | 5 | 1 | 20 | 2 | x | x
O=C(c1ccc(S(=O)(=O)N2CCCCC2)cc1)N1CCN(CCN2C(=O)c3cccc4cccc(c34)C2=O)CC1 | 7 | 7 | 3 | 20* | -2 | 35* | 42* | 60*
Cn1c(=O)c2c(O)c(C=Nc3ccc(F)cc3)c(=O)n(C)c2n(C)c1=O | x | x | 0 | -1 | x | -2 | x | x
CCCCCCCCOc1ccc(C2OC34CCCCC3C(C#N)(C#N)C2(C#N)C(=N)O4)cc1 (stereo unspecified) | 22 | 34* | 30* | 17* | 27* | 26* | 14* | 8
COC(=O)c1ccc2c(c1)SC1=C(CCCC1=O)N2 | 17 | 26 | 18 | 28* | 21 | 27* | 19* | 15
COc1ccccc1NC(=O)COc1ccc(Br)cc1CNCCCN1CCOCC1 | 5 | -3 | 3 | 2 | 6 | 4 | x | x
O=C(CCCc1ccccc1)N1CCN(c2ccc([N+](=O)[O-])cc2)CC1 | 1 | 13 | 13 | 33* | 8 | 39* | 41* | 54*
COc1cc(C(=O)O/N=C(\N)Cc2ccc([N+](=O)[O-])cc2)cc(OC)c1OC | x | x | 8 | -1 | x | -4 | x | x
SMILES | PAFAH1B3 inh | PAFAH2 inh | pPAFAH FP inh | LYPLA1 counter | PAFAH1B2 FP inh | LYPLA2 inh | LYPLA1 conf | LYPLA2 confirm
NC(=O)c1cc([N+](=O)[O-])ccc1NCC1CCCCC1 | -5 | -5 | 8 | 25* | 3 | 43* | 31* | 37*
CCN(Cc1ccc(C#CCCO)cc1)CC1CCCN(CCc2cccc(OC)c2)C1 (stereo unspecified) | 3 | 0 | 0 | 2 | -2 | 2 | x | x
O=C(NNC(=O)c1cc2ccccc2o1)c1ccncc1 | 2 | -4 | 2 | x | 8 | x | x | x
Nc1ccc(N2CCCCC2)c2nonc12 | 10 | 4 | 2 | 79* | 4 | 90* | 4 | 0
COc1ccc(C(=O)NC(=S)Nc2ccc(CN3CCOCC3)cc2)cc1Br | 11 | 4 | 3 | 15* | -6 | 44* | 22* | 47*
COc1ccc(C(=O)NC(=S)Nc2ccc(N3CCOCC3)cc2)cc1Cl | 7 | -3 | 11 | 14* | 2 | 39* | 25* | 55*
Cc1c(NS(=O)(=O)c2cc(C(=O)NCc3cccc(Cl)c3)ccc2Cl)c(=O)n(-c2ccccc2)n1C | 3 | -4 | x | x | 2 | x | x | x
Cc1nc(N)[nH]c(=O)c1CC(=O)OCCCl | 5 | 0 | 3 | 0 | 7 | 3 | x | x
Cc1cn(CC(=O)N[C@H](CO)Cc2c[nH]c3ccccc23)c(=O)[nH]c1=O | 6 | -4 | x | x | 3 | x | x | x
COc1cccc(NC(=O)CN2C(=O)NC(CCc3ccccc3)C2=O)c1 (stereo unspecified) | 7 | -1 | -1 | 3 | 3 | 9 | x | x
O=C(COC(=O)c1cc(=O)c2ccccc2o1)Nc1ccc2ccccc2c1 | 6 | -6 | 3 | -5 | 6 | -6 | x | x
O=C1C=C(N2CCOCC2)c2ccccc2C1=O | 77* | 47* | 9 | 43* | 21 | 68* | 50* | 79*
Cc1ccc(OCC(=O)N2CCN(C(=O)CCC3CCCC3)CC2)cc1 | -6 | 3 | 9 | 61* | 8 | 27* | 66* | 19
COc1ccc2[nH]c(C(=O)N(C)Cc3ccccc3)c(C)c2c1 | 1 | -3 | -3 | 4 | 10 | -1 | x | x
CC(O)c1ccc(-n2cnnn2)cc1 (stereo unspecified) | 9 | 1 | 4 | 2 | 4 | 6 | x | x
C(=C\c1ccccc1)/CN1CCN(c2ncnc3c2oc2ccccc23)CC1 | 2 | -36 | 0 | 15* | -3 | 35* | 23* | 32*
